According to PubChem BioAssay AID1813 (Broad Institute, 2009):
Values joined by “and” are separate entries in the source; they are usually repeats but may differ in a detail not shown here. Equal values may be shown once. Among all 300,000 compounds or so, about 2,500 (0.83%) were called active. This is one part of a sample in which actives are shown more often than they occur. Values without a mark were called inactive. Cut-off read from the data, not from the text of the source: active = inhibition above about 60%; inconclusive = no clear call, values can overlap the other calls; inactive = below that.

test: 5' untranslated region of α-synuclein, MLPCN primary screen (AID 1813); conditions: alpha-synuclein 5'UTR reporter, inhibitor activity; stronger effect = higher value; tested at 7.5 µM;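 note: H4 neuroglioblastoma cells stably carrying SNCA 5'UTR luciferase fusion; 0% = DMSO wells and 100% = positive control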

First: Cc1ccc(CNC(=O)c2ccc3c(c2)S(=O)(=O)c2ccccc2C3=O)cc1
Second: COc1cccc(/C=C2\C=C(c3ccc(C)cc3)OC2=O)c1OC(C)=O
The inhibition of the first is higher: 5.46% for the first, -65.8% for the second.

Compared with CCN(C(=O)c1cc([N+](=O)[O-])ccc1NCc1cccnc1)c1ccccc1, CN(NC(=O)c1ccccc1)c1nc2ccccc2nc1C(F)(F)F is lower in inhibition: 14.1% for the first, -26.7% for the second.

First: CCCCn1ccnc1C(=O)c1cccc(S(=O)(=O)N2c3ccccc3CC2C)c1 (stereo not given)
Second: COc1ccccc1OC(C)C(=O)Nc1ccc(S(=O)(=O)Nc2nccs2)cc1 (stereo not given)
The inhibition of the first is lower: 4.82% for the first, 8.93% for the second.

First: COc1ccc(-c2cn3ccsc3n2)cc1
Second: CCN(CC)S(=O)(=O)c1ccc(-c2cn3ccc(C)cc3n2)cc1
The inhibition of the first is higher: -105% for the first, -169% for the second.

Going from CCc1nc2cccnc2n1-c1ccc(C(=O)O)cc1 to CN(NC(=O)c1ccccc1F)c1nc(C(F)(F)F)nc2ccccc12, the inhibition rises from -14.6% to 39.8%.

First: Fc1ccc(-n2c(Cc3ccccc3)nnc2SCc2nc(-c3ccc(Cl)cc3)no2)cc1
Second: O=C(Cc1ccc(-n2c(=O)c3sccc3n(Cc3ccc(F)cc3)c2=O)cc1)NCc1ccco1
The inhibition of the first is lower: -3.62% for the first, 11.3% for the second.

Compared with CCN(CC)CCNCc1ccc(OCc2ccc(Cl)nc2)c(OC)c1, O=C(COC(=O)c1ccc(Cl)nc1)NCc1ccc2c(c1)OCO2 is higher in inhibition: -27.5% for the first, 17.3% for the second.

First: CCOc1cccc(/C=C/c2ccc3ccccc3n2)c1OC(C)=O
Second: CCOc1ccccc1NC(=O)Cc1cccs1
The inhibition of the first is higher: 49.2% for the first, 19.4% for the second.

Compared with CCCOC1CCCN(C(=O)c2cc(COc3cncc(Cl)c3)on2)C1 (stereo not given), CCN1CCN(CC(=O)c2cc(OC)c(OC)c(OC)c2)CC1 is higher in inhibition: -219% for the first, -44% for the second.

Going from C[C@H](NC(=O)c1nc[nH]c1C(=O)NCC(=O)OC(C)(C)C)c1ccccc1 to O=C(NCC(=O)N(c1ccccc1)C(C(=O)NCC1CCCO1)c1ccccc1)c1cccs1 (stereo not given), the inhibition falls from 24.4% to 15.4%.

Compared with Cc1ccc(-c2cc(=O)c3ccc(F)cc3[nH]2)cc1, Cc1ccc(-c2cc(=O)c3ccc(Cl)cc3[nH]2)cc1 is higher in inhibition: -68.9% for the first, -19.2% for the second.

Compared with CC(C)C[C@H](CO)Nc1nc(N(C)c2cccc(Cl)c2)c2ncn(C(C)C)c2n1, COC(=O)C(C)n1cnc2c(nnn2-c2cccc(Cl)c2)c1=O (stereo not given) is lower in inhibition: 24.9% for the first, -6.77% for the second.

First: CSc1cc(C)n(-c2ccccc2C)c(=S)c1C(C)=O
Second: COc1cc2ccccc2cc1C(=O)Nc1nc(C)c(C(C)=O)s1
The inhibition of the first is higher: -18% for the first, -106% for the second.

Going from O=C(CCN1C(=O)c2ccncc2C1=O)Nc1cc(F)ccc1F to Cc1ccc(NC(=O)Cn2nnc(C(=O)NCc3ccco3)c2N)c(C)c1, the inhibition falls from 10.3% to -2.22%.

Compared with O=C(N/N=C/c1ccc(OC(=O)c2ccccc2Cl)cc1)c1ccc(O)cc1, COC(=O)C1=C(C)N(c2ccc(C)cc2)/C(=C/c2ccc(O)cc2)C1=O is lower in inhibition: -1.64% for the first, -12.4% for the second.

Going from O=C(N/N=C/c1ccoc1)c1ccc(Cl)cc1Cl to COc1cc(SC)ccc1C(=O)Nc1cc(C)ccn1, the inhibition falls from -0.701% to -8.42%.

First: Cc1ccc(S(=O)(=O)N/N=C(\c2ccccc2)C2CC2)cc1
Second: O=S(=O)(c1ccc(F)cc1)N1CCN(C(=S)NC2CCCC2)CC1
The inhibition of the first is lower: -11.6% for the first, 4.9% for the second.

First: O=C(O)C1CCN(C(=O)c2cc(F)cc3c2OCOC3)CC1
Second: CC(C)CN(C(=O)c1ccc2c(c1)OCO2)C1CCS(=O)(=O)C1 (stereo not given)
The inhibition of the first is higher: 19.4% for the first, -8.68% for the second.

Going from CC(=NCc1ccco1)c1c(C(F)(F)F)[nH]n(-c2nc3ccccc3s2)c1=O to C/C(=N\NC(=O)CC(C)C)c1c(C(F)(F)F)[nH]n(-c2nc3ccccc3s2)c1=O, the inhibition rises from -117% to -51.5%.

First: CNC[C@H](CC1CCCCC1)NC[C@H](NCCC1CCCC1)[C@H](C)O
Second: CC(=O)N1C(C)c2ccccc2C(C)(C)CC12CCCCC2 (stereo not given)
The inhibition of the first is lower: -34.1% for the first, -9.23% for the second.

Going from Cc1csc(NC(=O)c2ccc(C)s2)n1 to COc1ccc(Cc2nnc(NC(=O)c3ccc(OC)cc3OC)s2)cc1, the inhibition rises from -174% to -62.4%.

Going from Cn1c(Cc2cccs2)nnc1SCC(=O)Nc1ccccc1 to COc1ccc(NC(=O)CSc2ccc(-c3ccco3)nn2)c(OC)c1, the inhibition falls from 11% to 7.22%.

First: CC(C)C(=O)N1CCN(c2nc(-c3ccccc3)c3c(c2C#N)CC(C)(C)OC3)CC1
Second: CCO[C@H]1OC(C(=O)N2CCN(Cc3ccccc3)CC2)=C[C@@H](c2cn(C(C)=O)c3ccccc23)[C@@H]1CCCO
The inhibition of the first is lower: -10.5% for the first, 14.2% for the second.

Compared with O=c1c2cc(-c3ccccc3)sc2nc2n1N=C(c1cccs1)CS2, CSc1ncc(Sc2ccccc2)c(C(=O)O)n1 is higher in inhibition: -105% for the first, 9.17% for the second.

With COc1ccc(-c2cn3ccc(C)cc3n2)cc1 the inhibition was 92.2% (active).
With COc1cccc(/C=C/c2ccc3ccccc3n2)c1OC(C)=O the inhibition was 83.1% (active).
In the case of O=c1cc(-c2ccccc2)[nH]c2cc(F)ccc12, the inhibition is reported as 93.3% (active).
For CC(C)n1cnc2c(Nc3cccc(Cl)c3)nc(N(CCO)CCCO)nc21, the inhibition was 64.7% (active).
For CC(C)(C)C(=O)Nc1ccc(C(=O)N/N=C/c2ccccc2OC(=O)c2ccc(Cl)cc2Cl)cc1, the inhibition was 65.2% (active).
For CCOc1ccccc1NC(=O)Cn1nnc(C(=O)NCc2cccs2)c1N, the inhibition was 84.9% (active).
With COC(=O)Cc1[nH]n(-c2nc3ccccc3s2)c(=O)c1C(C)=Nc1ccc(OC)cc1 the inhibition was 68.9% (active).
With COC(=O)c1sc(NC(=O)c2ccc(OC)cc2OC)nc1C the inhibition was 101% (active).
With COc1cc(SC)ccc1C(=O)Nc1nc(C)cs1 the inhibition was 96.2% (active).
For CSc1nc(N(C)NC(=O)c2cccc(C)c2)c2ccccc2n1, the inhibition was 114% (active).
For O=C(Cn1c[n+](CC(=O)c2ccc([N+](=O)[O-])cc2)cn1)c1ccc([N+](=O)[O-])cc1, the inhibition was 1.61% and -7.59%.
In the case of CSc1nc(-c2ccccc2)nc(C(Cl)Cl)n1, the inhibition is reported as 114% (active).
